The record followed here is ChEMBL document CHEMBL1961873, “Compounds: GSK PKIS; Assays: Nanosyn kinase panel” (2012).
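Also: reported values are mean inhibition figures.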

For this experiment, the target named is T1, Non-receptor tyrosine-protein kinase TNK1 (Homo sapiens) (UniProt Q13470).
T1 sequence (whole entry): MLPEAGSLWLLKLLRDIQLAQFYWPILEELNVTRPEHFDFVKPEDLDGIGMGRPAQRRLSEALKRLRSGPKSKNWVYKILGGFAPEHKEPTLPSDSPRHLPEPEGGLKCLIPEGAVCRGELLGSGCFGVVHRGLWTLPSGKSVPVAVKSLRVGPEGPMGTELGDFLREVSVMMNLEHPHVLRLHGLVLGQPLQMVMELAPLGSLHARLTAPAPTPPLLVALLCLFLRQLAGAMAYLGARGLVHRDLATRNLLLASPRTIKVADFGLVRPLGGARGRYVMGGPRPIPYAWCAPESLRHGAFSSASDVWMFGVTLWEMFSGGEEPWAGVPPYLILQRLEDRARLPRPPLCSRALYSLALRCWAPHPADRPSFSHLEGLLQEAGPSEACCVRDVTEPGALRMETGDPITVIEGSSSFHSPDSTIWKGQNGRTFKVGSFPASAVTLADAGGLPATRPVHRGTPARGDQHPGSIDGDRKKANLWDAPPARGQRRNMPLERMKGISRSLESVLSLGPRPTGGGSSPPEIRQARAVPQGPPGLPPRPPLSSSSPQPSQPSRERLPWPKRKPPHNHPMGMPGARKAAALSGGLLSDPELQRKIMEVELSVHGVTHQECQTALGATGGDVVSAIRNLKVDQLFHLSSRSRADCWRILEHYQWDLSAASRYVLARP
Conditions: at 0.1 µM.
Usually inhibition stands for the drop in the measured response relative to a control, in per cent. For `CCS(=O)(=O)c1ccc(OC)c(Nc2ncc(-c3cccc(OC)c3)o2)c1`, the inhibition came to 49%.
Regarding `Cc1ccc2c(-c3ccnc(Nc4cccc(C(F)(F)F)c4)n3)c(-c3ccccc3)nn2n1`, the inhibition was 2.78%.
In the case of `CN(C)C(=O)O[C@H]1CN[C@H](C#Cc2cc3ncnc(Nc4ccc(OCc5cccc(F)c5)c(Cl)c4)c3s2)C1` it was 1.02%; in that of `COc1cccc(-n2nc(C)c3c(N/N=C(\C)c4ccncc4)ncnc32)c1`, -1.41%.
In the case of `CCn1c(-c2nonc2N)nc2ccc(F)cc21` it was 7.71%; in that of `Cc1cc(Cl)cc2c1NC(=O)C2=NNc1ccc(S(N)(=O)=O)cc1`, -0.6%; in that of `CN1CCN(C(=O)c2ccc(NC(=O)Nc3ccc(N(C)c4ccnc(Nc5ccc(CS(C)(=O)=O)cc5)n4)cc3)cc2)CC1`, 46.2%.
`C[C@@H](Oc1cc(-n2cnc3ccc(OCC4CCN(C)CC4)cc32)sc1C(N)=O)c1ccccc1C(F)(F)F`: the inhibition was 3.21%.
With `Cc1nc(-c2ccccc2)n2nc(NCCCN3CCOCC3)ncc12` the figure was 1.98%.
Consider `CN(C)C(=O)O[C@@H]1CN[C@@H](C#Cc2cc3ncnc(Nc4ccc(OCc5cccc(F)c5)c(Cl)c4)c3s2)C1`, for which the inhibition turned out to be 0.44%.
With `c1ccc(Nc2ncc(-c3ccccc3)o2)cc1` the figure was 5.05%; with `COc1cccc(-n2ncc3c(N/N=C/c4ccc(S(C)(=O)=O)cc4)ncnc32)c1`, 10.4%.
In the case of `OCc1ccc(-c2nc(-c3ccccn3)c(-c3ccc4c(c3)OCO4)[nH]2)cc1` it was 5.37%; in that of `c1ccc(Cc2nc3ccc(Nc4ncnc5ccccc45)cc3[nH]2)cc1`, 1.92%; in that of `CC(C)c1ccc2c(c1)NC(=O)/C2=N/Nc1ccc(S(N)(=O)=O)cc1`, 2.2%.
For `NC(=O)c1cccc(Nc2nccc(Nc3cccc(F)c3)n2)c1`, the inhibition turned out to be 6.18%.
In the case of `COc1cc2ncn(-c3cc(OCc4ccccc4S(C)(=O)=O)c(C#N)s3)c2cc1OC` it was 38.6%.
With `COc1cccc(-n2ncc3c(N/N=C/c4ccc(C)cc4)ncnc32)c1` the figure was 4.86%; with `CN(C)CCCn1c(-c2nonc2N)nc2cnccc21`, 1.08%; with `O=C1Nc2ccc(-c3cccnc3)cc2C1=Cc1cc(Br)c(O)c(Br)c1`, 52.5%.
With `N#Cc1c(NC(=O)c2ccccc2F)sc2c1CCCC2`, the inhibition was -2.62%.
In the case of `CCOc1nccc2c1nc(-c1nonc1N)n2CC`, the inhibition was 2.63%.
With `COC(=O)c1cncc(/C=C/c2c(C)cc(O)cc2C)c1` the figure was 4.05%.
In the case of `NS(=O)(=O)c1ccc(NC=C2C(=O)Nc3ccc4ncsc4c32)cc1` it was 15.6%; in that of `CN(c1ccc(NC(=O)Nc2ccc(OC(F)(F)F)cc2)cc1)c1ccnc(Nc2cccc(S(N)(=O)=O)c2)n1`, 21.4%; in that of `Cc1ccc(Nc2ccnc(Nc3cccc(C(N)=O)c3)n2)cc1O`, 8.82%.
As for `CC(C)c1ccc(Nc2nccc(-c3cnn4ncccc34)n2)cc1`, the inhibition was found to be 5.68%.
With `NS(=O)(=O)c1cccc(Nc2cc(-c3ccc(F)cc3)n[nH]2)c1` the figure was 2.68%.
With `Cc1ccc(NC(=O)CC2CC2)cc1-c1ccc(C(=O)NCC2CC2)cc1` the figure was 2.27%; with `N#Cc1cccc(Nc2nccc(-c3cnn4ncccc34)n2)c1`, 11.9%.
Consider `NS(=O)(=O)c1ccc(N/N=C2\C(=O)Nc3ccc(Cl)cc32)cc1`, for which the inhibition worked out at 3.04%.
With `Nc1ccc(C#Cc2cncnc2Nc2ccc(OCc3cccc(F)c3)c(Cl)c2)cc1` the figure was -0.01%.
With `Nc1nccc(-c2c(-c3ccc(F)cc3)nn3cc(C(F)(F)F)ccc23)n1` the figure was 2.37%.
